Results reported in PubChem BioAssay AID2685 (National Center for Advancing Translational Sciences (NCATS), 2010).
About 2,100 (0.66%) of roughly 320,000 compounds were called active. Not shown: some 53% with an inconclusive outcome. Calls come from the whole dose curve; as a rule, active = well fitted inhibition curve with a large enough effect in the signal ratio, with a control signal flat (not every such curve was filed as active); inconclusive = small, poorly fitted or top-dose-only effect, or effect the other way, or a change in a side signal; inactive = flat fitted curve, though single readings scatter; the % refers to the signal ratio. This excerpt belongs to a sample that is enriched for actives.

Test: qHTS Assay for Lipid Storage Modulators in Drosophila S3 Cells;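 for cell number change: cells counted by Cell Tracker Red CMTPX staining in the red channel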; for lipid storage change, negative = inhibition: % is set by controls: 0 for no effect and ±100 for the full control effect
Conditions: BODIPY lipid droplet fluorescence, 18-24 h, cells fed with added oleic acid; cell number change: measured here: cell count max response; series mostly up to 46.1 µM; lipid storage change, negative = inhibition: at the top concentration
Summary of the method: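 Drosophila S3 cells loaded with oleic acid (400 uM, as added) and compounds at several concentrations; lipid droplets imaged by 488-nm laser-scanning cytometry, 500–530 nm intensity and object ratio to cell channel. Percent activity normalized to 20 uM Triacsin C.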
Potency is the fitted concentration of half-maximal effect.

**Q.** With O=[N+]([O-])c1cccnc1NCCNc1ncc(C(F)(F)F)cc1Cl as the molecule, how does the “lipid storage change, negative = inhibition” value read?
**A.** -22.1% (inactive)

**Q.** And the cell number change?
**A.** -29.3%

**Q.** What does the source list for CC(=O)NCCc1nc2ccccc2n1Cc1ccccc1?
**A.** lipid storage change, negative = inhibition: -4.21% (inactive); cell number change: 18.1%

**Q.** For O=C(O)CSc1nnnn1C1CCCCC1, which “lipid storage change, negative = inhibition” value is on record?
**A.** -2% (inactive)

**Q.** And the cell number change?
**A.** 12.8%

**Q.** What does the source list for CCc1ccc(CNC(=O)C2CCN(S(=O)(=O)N3CC(C)CC(C)C3)CC2)cc1 (stereo unspecified)?
**A.** lipid storage change, negative = inhibition: -15.9% (inactive); cell number change: 14.3%

**Q.** With COc1ccc(NC(=O)C(OC(=O)c2ccc([N+](=O)[O-])o2)c2ccccc2)cc1Cl (stereo unspecified) as the molecule, how does the “lipid storage change, negative = inhibition” value read?
**A.** 0.0378% (inactive)

**Q.** And the cell number change?
**A.** 0.814%

**Q.** Which “outcome” value does the source give for Cc1[nH]c2ccccc2c1/C=C(\C#N)C(=O)NC1CC1 here?
**A.** inactive

**Q.** With Cc1ccc(-n2nc3c(=O)n(CC(=O)NCCc4ccc(Cl)cc4)nc(C)c3c2C)cc1 as the molecule, how does the “lipid storage change, negative = inhibition” value read?
**A.** 12.1% (inactive)

**Q.** And the cell number change?
**A.** -10.8%

**Q.** Which Potency does the source give for COc1ccc(C2(c3ccc(OC)cc3)NC(=O)N(CC(=O)N3CCOCC3)C2=O)cc1 here?
**A.** 0.231 µM (active)

**Q.** What about the cell number change of the same molecule?
**A.** 8.58%

**Q.** Which “lipid storage change, negative = inhibition” value does the source give for CN(C)c1ccc(S(=O)(=O)NCC(=O)NCc2ccccc2)cc1[N+](=O)[O-] here?
**A.** 24.8% (inactive)

**Q.** What about the cell number change of the same molecule?
**A.** 21.7%

**Q.** What does the source list for Cn1c2ccccc2c(=O)c2ccc(C#Cc3ccc(N)cc3)cc21?
**A.** lipid storage change, negative = inhibition: -0.819% (inactive); cell number change: 2.27%

**Q.** With Cc1ccc(-n2ncc3c(SCc4ccccc4)ncnc32)cc1 as the molecule, how does the “lipid storage change, negative = inhibition” value read?
**A.** -1.89% (inactive)

**Q.** What about the cell number change of the same molecule?
**A.** 8.14%

**Q.** Which “lipid storage change, negative = inhibition” value does the source give for Cc1nnc(SCc2ccon2)n1-c1ccccc1 here?
**A.** -0.985% (inactive)

**Q.** What about the cell number change of the same molecule?
**A.** -2.33%

**Q.** Which results are given for COc1cc(S(=O)(=O)N2CCOCC2)ccc1NC(=O)COC(=O)c1ccccn1?
**A.** lipid storage change, negative = inhibition: -3.84% (inactive); cell number change: 9.96%

**Q.** For O=C(Nc1ccc2oc(-c3cccnc3)nc2c1)c1ccco1, which “lipid storage change, negative = inhibition” value is on record?
**A.** -15.4% (inactive)

**Q.** What about the cell number change of the same molecule?
**A.** -3.59%

**Q.** What does the source list for CC(C)CCN(C(=S)Nc1cccc(C(F)(F)F)c1)C(C)c1ccccn1 (stereo unspecified)?
**A.** Potency: 32.6 µM (active); cell number change: -20.3%

**Q.** Which results are given for Cc1nnc(NC(=O)CSc2ccc(-c3ccco3)nn2)s1?
**A.** lipid storage change, negative = inhibition: 1.52% (inactive); cell number change: 17.1%

**Q.** Which results are given for COc1ccc(/C=C2\SC(=S)N(CC(=O)NC3CCS(=O)(=O)C3)C2=O)cc1 (stereo unspecified)?
**A.** lipid storage change, negative = inhibition: 5.31% (inactive); cell number change: 5.36%

**Q.** Which “outcome” value does the source give for O=C(Cn1[nH]c(=O)c2ccccc2c1=O)Nc1cccnc1 here?
**A.** inactive

**Q.** What about the cell number change of the same molecule?
**A.** 7.37%

**Q.** For Cc1cccc(COc2ccc(/C=N/NC(=O)c3nnn(-c4nonc4N)c3C)cc2)c1, which “lipid storage change, negative = inhibition” value is on record?
**A.** -3.17% (inactive)

**Q.** What about the cell number change of the same molecule?
**A.** 11.5%

**Q.** For CC(=O)c1ccc(N(CC(=O)NC2CCCCC2)C(=O)c2csnn2)cc1, which “lipid storage change, negative = inhibition” value is on record?
**A.** -2.57% (inactive)

**Q.** What about the cell number change of the same molecule?
**A.** -0.427%

**Q.** Which Potency does the source give for COc1ccc(-c2nc(CS(=O)(=O)CC(=O)NCc3cccc(Br)c3)c(C)o2)cc1 here?
**A.** 13 µM (active)

**Q.** What about the cell number change of the same molecule?
**A.** 10.1%

**Q.** With CCOC(=O)C1=C(Nc2ccc(Br)cc2)CC(C)(O)C(C(=O)OCC)C1c1ccccc1 (stereo unspecified) as the molecule, how does the “lipid storage change, negative = inhibition” value read?
**A.** -2.2% (inactive)

**Q.** And the cell number change?
**A.** 1.29%

**Q.** Which results are given for COc1cc(Cl)cc(C(=O)O)c1OCC(=O)O?
**A.** lipid storage change, negative = inhibition: 7.31% (inactive); cell number change: 3.53%

**Q.** With COc1cccc(/C=C2\SC(=S)N(CCCC(=O)N3CCCC3)C2=O)c1 as the molecule, how does the “lipid storage change, negative = inhibition” value read?
**A.** -27.9% (inactive)

**Q.** What about the cell number change of the same molecule?
**A.** 19.2%

**Q.** Which “lipid storage change, negative = inhibition” value does the source give for COc1cc(/C=C/C(=O)OCC(=O)N2CCC(C)CC2)ccc1O here?
**A.** 20% (inactive)

**Q.** And the cell number change?
**A.** 24.6%

**Q.** Which “lipid storage change, negative = inhibition” value does the source give for Cc1ccc(Nc2nc(-c3ccncc3)nc3ccccc23)cc1 here?
**A.** 6.48% (inactive)

**Q.** And the cell number change?
**A.** -7.93%

**Q.** Which “lipid storage change, negative = inhibition” value does the source give for COc1ccc(/C(O)=C2/C(=O)C(=O)N(CCN(C)C)C2c2ccccc2)cc1Cl (stereo unspecified) here?
**A.** 4.66% (inactive)

**Q.** And the cell number change?
**A.** -4.09%

**Q.** For Cc1cc(C)c(S(=O)(=O)N2CCN(C(=O)N(C)C)CC2)c(C)c1, which “lipid storage change, negative = inhibition” value is on record?
**A.** -7.06% (inactive)

**Q.** What about the cell number change of the same molecule?
**A.** -11%

**Q.** For COCCNC(=O)CC(NS(=O)(=O)c1ccc(NC(C)=O)cc1)C(C)C (stereo unspecified), which Potency is on record?
**A.** 5.8 µM (active)

**Q.** And the cell number change?
**A.** -2.55%

**Q.** Which results are given for CCn1nc(NS(=O)(=O)c2ccc(NC(C)=O)cc2)c2cc3ccccc3nc21?
**A.** outcome: inactive; cell number change: -12.4%

**Q.** What does the source list for N#CC1(NC(=O)COc2cc(F)ccc2[N+](=O)[O-])CCCCC1?
**A.** Potency: 11.6 µM (active); cell number change: -12.3%

**Q.** For Nc1ncc(-c2ccc([N+](=O)[O-])cc2)cn1, which “lipid storage change, negative = inhibition” value is on record?
**A.** 10.8% (inactive)

**Q.** And the cell number change?
**A.** 12.5%

**Q.** Which results are given for Oc1[nH]c2ccccc2c1N=Nc1c(F)c(F)c(Cl)c(F)c1F?
**A.** lipid storage change, negative = inhibition: -1.55% (inactive); cell number change: -0.455%

**Q.** Which “lipid storage change, negative = inhibition” value does the source give for COc1ccc(CN(CC2CCC(C(=O)O)CC2)C(=S)Nc2cc(C)cc(C)c2)cc1 (stereo unspecified) here?
**A.** 6.11% (inactive)

**Q.** What about the cell number change of the same molecule?
**A.** -1.54%

**Q.** With CCn1nc(NC(=O)C(C)(C)C)c2cc3cccc(C)c3nc21 as the molecule, how does the Potency read?
**A.** 2.91 µM (active)

**Q.** And the cell number change?
**A.** 12.4%

**Q.** What does the source list for CCC(=O)Nc1ccc(NC(=O)CSc2nnnn2-c2ccc3c(c2)OCCO3)cc1?
**A.** lipid storage change, negative = inhibition: 7.85% (inactive); cell number change: 5.29%

**Q.** What does the source list for Cc1cc(C)c2c(=O)cc(C(F)(F)F)oc2n1?
**A.** lipid storage change, negative = inhibition: 9.56% (inactive); cell number change: 15.1%

**Q.** For Cc1cccc(C)c1NC(=O)CN(C)C(=O)c1cccc(-n2cccc2)c1, which lipid storage change, negative = inhibition is on record?
**A.** 9.6% [at 0.0737 µM] (inactive)

**Q.** For Cc1ccc(N/C(N)=N/c2nc3c(c(=O)[nH]2)CCCC3)c(C)c1, which “lipid storage change, negative = inhibition” value is on record?
**A.** -16.9% (inactive)

**Q.** What about the cell number change of the same molecule?
**A.** 25.1%

**Q.** Which “lipid storage change, negative = inhibition” value does the source give for COCCOC(=O)c1c(NC(=O)CN(C)c2ccccc2)sc(C(N)=O)c1C here?
**A.** -6.17% (inactive)

**Q.** With C[C@H](NC(=O)C1CCN(S(=O)(=O)c2ccccc2)CC1)C(=O)NCc1ccc(F)cc1 as the molecule, how does the “lipid storage change, negative = inhibition” value read?
**A.** 25.5% (inactive)

**Q.** For COC(=O)C(C)Sc1n[nH]c(=S)s1 (stereo unspecified), which Potency is on record?
**A.** 18.4 µM (active)

**Q.** What about the cell number change of the same molecule?
**A.** 12.5%

**Q.** With O=C(CSc1ncccn1)Nn1cnnc1 as the molecule, how does the Potency read?
**A.** 7.31 µM (active)

**Q.** And the cell number change?
**A.** -0.567%

**Q.** Which results are given for COCCn1c(=O)[nH]c(=O)c2c(C(F)(F)F)cc(-c3cccs3)nc21?
**A.** outcome: inactive; cell number change: 6.31%

**Q.** For COc1ccc(CCNC(=O)Cn2cccc2C(=O)c2ccccc2C)cc1OC, which Potency is on record?
**A.** 20.6 µM (active)

**Q.** And the cell number change?
**A.** -20.4%
